Assay [1] deals with Retinoic acid receptor RXR-alpha (Homo sapiens) (UniProt P19793). Description: OT_NURR1_NURR1RXRa_0480: Odyssey Thera (OT) 8-hour HEK293T Protein Complementation Assay for Nurr1/retinoid X receptor (RXR) (AID 2283385). In short, it runs like this:
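Interaction of bait and prey reconstitutes a functional reporter, whose fluorescence was measured in HEK293T cells dosed with compound for 8 hours. Signal gain relative to DMSO defined the single endpoint.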

For assay [2] the target is unchanged. As to the kind of experiment: OT_NURR1_NURR1RXRa_1440: Odyssey Thera (OT) 24-hour HEK293T Protein Complementation Assay for Nurr1/retinoid X receptor (RXR) (AID 2283386). In short, it runs like this:
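Steps: fragment-tagged Nurr1 and RXRα expressed in HEK293T; compounds added; after 24 h, complemented reporter quantified by fluorescence intensity; signal increase over DMSO fitted as the single endpoint.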

The target of assay [3] is Peroxisome proliferator-activated receptor gamma (Homo sapiens) (UniProt P37231). Description: OT_PPARg_PPARgSRC1_0480: Odyssey Thera (OT) 8-hour Protein-Complementation Assay for Peroxisome Proliferator-activated Receptor Gamma / SRC-1 Co-activator (AID 2283387).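 Note: nuclear to cytoplasmic split Venus YFP fluorescence ratio reporting PPARg SRC-1 interaction.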 An outline of the steps: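 Read-out: 488 nm N/C fluorescence ratio from complemented Venus YFP fragments, ≥350 cells per image, gain-of-signal fitted against DMSO baseline. Fusions of PPARg/SRC-1 with IFP1/IFP2 expressed transiently in HEK293T; compounds applied 8 h.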
Chain of Peroxisome proliferator-activated receptor gamma (Homo sapiens) (P37231 whole entry, looked up, the tested form may be a part): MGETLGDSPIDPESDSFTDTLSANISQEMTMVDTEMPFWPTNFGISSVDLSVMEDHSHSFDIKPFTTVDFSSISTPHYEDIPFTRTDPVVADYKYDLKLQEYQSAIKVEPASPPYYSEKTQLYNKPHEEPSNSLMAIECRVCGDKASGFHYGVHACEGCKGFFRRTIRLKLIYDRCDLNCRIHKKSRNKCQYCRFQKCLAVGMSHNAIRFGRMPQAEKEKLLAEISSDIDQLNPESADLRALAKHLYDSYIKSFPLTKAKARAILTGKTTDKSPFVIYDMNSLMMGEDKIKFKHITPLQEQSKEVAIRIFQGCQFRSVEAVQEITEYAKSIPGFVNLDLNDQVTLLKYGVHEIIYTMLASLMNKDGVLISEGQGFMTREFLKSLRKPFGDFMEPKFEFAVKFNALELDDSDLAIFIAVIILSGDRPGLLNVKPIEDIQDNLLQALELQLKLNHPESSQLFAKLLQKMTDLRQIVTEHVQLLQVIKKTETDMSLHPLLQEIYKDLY

Assay [4] has the same target. Description: OT_PPARg_PPARgSRC1_1440: Odyssey Thera (OT) 24-hour Protein-Complementation Assay for Peroxisome Proliferator-activated Receptor Gamma/ SRC-1 Co-activator (AID 2283388).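 Note: nuclear to cytoplasmic ratio of reconstituted Venus YFP fluorescence in fixed imaged cells.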 In short, it runs like this:
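Readout: nuclear-to-cytoplasmic 488 nm fluorescence ratio, ≥350 cells per image, 8 images per well, after 24 h compound exposure of HEK293T expressing PPARg/SRC-1 split-YFP fusions. Activity fitted in positive direction against DMSO.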

Assay [5] is described as follows: CEETOX_H295R_11DCORT: CeeTox H295R High-throughput Steroidogenesis Assay for 11-Deoxycortisol (11DCORT) (AID 2283432; active = hit-call score of the fitted dose curve at least 0.9, where 1 is the maximum; inactive = score below 0.9;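 for AC50: human adrenal H295R cells prestimulated with 10 µM forskolin for 48 h; 11-deoxycortisol secreted into the medium measured by LC-MS/MS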). To be noted: actives raise or lower the signal. An outline of the steps:
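H295R cells; 10 uM forskolin prestim 48 h; compound in 0.1% DMSO 48 h; media extracted with MTBE; 11-deoxycortisol by LC-MS/MS, 7-point standard curve; gain/loss vs DMSO baseline; viability by MTT in same wells.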

The nature of assay [6]: CEETOX_H295R_OHPREG: CeeTox H295R High-throughput Steroidogenesis Assay for OH-Pregnenolone (OHPREG) (AID 2283434; active = hit-call score of the fitted dose curve at least 0.9, where 1 is the maximum; inactive = score below 0.9). The note with it: actives raise or lower the signal. An outline of the steps:
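Readout: HPLC-MS/MS of 17alpha-hydroxypregnenolone in medium after 48 h chemical exposure of H295R cells pretreated with forskolin. Values fitted bidirectionally relative to DMSO; chemicals reducing viability to 20–70% were retested after 10-fold dilution.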

The nature of assay [7]: CEETOX_H295R_OHPROG: CeeTox H295R High-throughput Steroidogenesis Assay for OH-Progesterone (OHPROG) (AID 2283435; active = hit-call score of the fitted dose curve at least 0.9, where 1 is the maximum; inactive = score below 0.9). The note with it: actives raise or lower the signal. In short, it runs like this:
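Steps: seed H295R cells and adhere overnight; stimulate with 10 uM forskolin for 48 h; replace with chemical-containing medium (0.1% DMSO) for 48 h; extract medium with MTBE; quantify 17alpha-hydroxyprogesterone by reverse-phase C18 HPLC-MS/MS against a 7-point curve.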

A short description of assay [8]: CEETOX_H295R_CORTISOL: CeeTox H295R High-throughput Steroidogenesis Assay for Cortisol (AID 2283438; active = hit-call score of the fitted dose curve at least 0.9, where 1 is the maximum; inactive = score below 0.9). The note with it: actives raise or lower the signal. An outline of the steps:
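Cortisol synthesis by H295R cells is measured 48 h after chemical dosing, following a 48 h stimulation with 10 uM forskolin. Hormone is extracted and quantified by HPLC-MS/MS, and activity is fitted bidirectionally against the DMSO control.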

Assay [9] can be described thus: CEETOX_H295R_DOC: CeeTox H295R High-throughput Steroidogenesis Assay for DOC (AID 2283439; active = hit-call score of the fitted dose curve at least 0.9, where 1 is the maximum; inactive = score below 0.9). The note with it: actives raise or lower the signal. In short, it runs like this:
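Steps: seed H295R, adhere overnight; 10 uM forskolin 48 h; replace with chemical medium (0.1% DMSO) 48 h; collect medium, MTBE extraction, HPLC-MS/MS for DOC. Viability then checked by MTT; cytotoxic chemicals diluted until viability ≥70%.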

Assay [10] is described as follows: CEETOX_H295R_PROG: CeeTox H295R High-throughput Steroidogenesis Assay for Progesterone (PROG) (AID 2283442; active = hit-call score of the fitted dose curve at least 0.9, where 1 is the maximum; inactive = score below 0.9). The note with it: actives raise or lower the signal. An outline of the steps:
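Progesterone read-out: HPLC-MS/MS on MTBE extracts of conditioned medium after 48 h chemical exposure of forskolin-primed (10 uM, 48 h) H295R cells. Gain or loss of signal was fitted relative to DMSO baseline.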

Read-out in assay [11]: Tumor necrosis factor receptor superfamily member 6 (Homo sapiens) (UniProt P25445)
As to the kind of experiment: LTEA_HepaRG_FAS: Life Technologies and Expression Analysis (LTEA) Assay for Fas cell surface death receptor (FAS) using HepaRG (AID 2283447; active = hit-call score of the fitted dose curve at least 0.9, where 1 is the maximum; inactive = score below 0.9). The note with it: mRNA level, 48 h; actives raise or lower the signal. An outline of the steps: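 Differentiated human HepaRG cells, pre-cultured 48 h, were exposed in duplicate for 48 h to 8-point half-log concentrations (top 100 uM, 0.5% DMSO) in serum-free induction medium; FAS mRNA measured by qRT-PCR, normalized to ACTB/GAPDH/POLR2A, bidirectional fit versus DMSO.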

Read-out in assay [12]: Fatty acid synthase (Homo sapiens) (UniProt P49327)
As to the kind of experiment: LTEA_HepaRG_FASN: Life Technologies and Expression Analysis (LTEA) Assay for Fatty Acid Synthase (FASN) using HepaRG (AID 2283448; active = hit-call score of the fitted dose curve at least 0.9, where 1 is the maximum; inactive = score below 0.9). The note with it: mRNA level, 48 h; actives raise or lower the signal. In short, it runs like this:
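Cells were plated, cultured 48 h, switched to serum-free induction medium, then dosed in duplicate (max 100 uM, half-log dilutions, 0.5% DMSO) for 48 h. RNA was then isolated and FASN quantified by qRT-PCR.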

Read-out in assay [13]: Cyclin D2 (CCND2), CCND2 (gene 894)
Description: LTEA_HepaRG_CCND2: Life Technologies and Expression Analysis (LTEA) Assay for Cyclin D2 (CCND2) using HepaRG (AID 2283449; active = hit-call score of the fitted dose curve at least 0.9, where 1 is the maximum; inactive = score below 0.9;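 note: CCND2 transcript measured by TaqMan qRT-PCR and normalised to three housekeeping genes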). The note with it: mRNA level, 48 h; actives raise or lower the signal. In short, it runs like this:
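In this HepaRG study, an eight-point concentration series (max 100 uM, 0.5% DMSO) is applied for 48 h. CCND2 mRNA change is derived by qRT-PCR normalised to ACTB, GAPDH and POLR2A.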

Read-out in assay [14]: Cyclin Dependent Kinase Inhibitor 1A (CDKN1A), CDKN1A (gene 1026)
As to the kind of experiment: LTEA_HepaRG_CDKN1A: Life Technologies and Expression Analysis (LTEA) Assay for Cyclin Dependent Kinase Inhibitor 1A (CDKN1A) using HepaRG (AID 2283450; active = hit-call score of the fitted dose curve at least 0.9, where 1 is the maximum; inactive = score below 0.9). The note with it: mRNA level, 48 h; actives raise or lower the signal. In short, it runs like this:
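HepaRG, 48 h dosing, 8-pt half-log series from 100 uM top, 0.5% DMSO vehicle, duplicates. Readout: TaqMan qRT-PCR of CDKN1A transcript, housekeeping-normalized (ACTB, GAPDH, POLR2A). Up/down curve fit relative to DMSO.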

Assay [15] deals with Estrogen receptor (Homo sapiens) (UniProt P03372). Description: OT_ERa_GFPERaERE_0120: Odyssey Thera (OT) 2-hour HeLa Transcription Induction Assay for Estrogen Receptor (AID 2283382). An outline of the steps: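 Cells (human cervical HeLa) receive compound, incubate 2 hours, then are imaged for fluorescent reporter induction. Images are quantified by high content analysis, and activity is fitted as gain of signal against DMSO.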
Chain of Estrogen receptor (Homo sapiens) (P03372 whole entry, looked up): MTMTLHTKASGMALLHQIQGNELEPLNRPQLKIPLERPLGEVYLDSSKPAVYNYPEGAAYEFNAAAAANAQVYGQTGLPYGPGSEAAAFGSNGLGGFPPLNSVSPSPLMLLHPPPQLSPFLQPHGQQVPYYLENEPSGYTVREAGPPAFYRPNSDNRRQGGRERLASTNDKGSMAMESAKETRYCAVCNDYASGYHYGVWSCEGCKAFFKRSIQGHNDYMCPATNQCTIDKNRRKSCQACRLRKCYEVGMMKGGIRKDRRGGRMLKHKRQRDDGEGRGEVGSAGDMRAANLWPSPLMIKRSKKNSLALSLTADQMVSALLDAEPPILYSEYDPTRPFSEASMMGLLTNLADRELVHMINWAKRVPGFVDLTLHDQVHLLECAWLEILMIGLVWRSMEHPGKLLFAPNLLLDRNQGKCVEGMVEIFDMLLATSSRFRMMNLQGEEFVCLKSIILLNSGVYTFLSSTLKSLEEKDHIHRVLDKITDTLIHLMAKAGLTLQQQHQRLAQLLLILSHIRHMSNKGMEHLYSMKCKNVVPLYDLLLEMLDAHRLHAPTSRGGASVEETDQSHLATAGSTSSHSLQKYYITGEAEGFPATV

Assay [16] is described as follows: CEETOX_H295R_ESTRADIOL: CeeTox H295R High-throughput Steroidogenesis Assay for Estradiol (AID 2283440; active = hit-call score of the fitted dose curve at least 0.9, where 1 is the maximum; inactive = score below 0.9;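 note: estradiol secreted into medium quantified by LC-MS/MS after dansyl derivatisation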). To be noted: actives raise or lower the signal. An outline of the steps: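 H295R, 48 h forskolin (10 uM) prestim → 48 h compound, 0.1% DMSO final. Estradiol in medium: MTBE extraction, dansyl chloride derivatization, LC-MS/MS. Fit bidirectional vs DMSO baseline; MTT viability in same wells.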

Assay [17] in a line: CEETOX_H295R_ESTRONE: CeeTox H295R High-throughput Steroidogenesis Assay for Estrone (AID 2283441; active = hit-call score of the fitted dose curve at least 0.9, where 1 is the maximum; inactive = score below 0.9). The note with it: actives raise or lower the signal. An outline of the steps: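 Estrone secreted into medium quantified by LC-MS/MS after dansyl chloride derivatization, following 48 h chemical exposure (0.1% DMSO final) of forskolin-prestimulated (10 uM, 48 h) H295R cells; gain or loss fitted against DMSO; MTT viability in same wells.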

Where “and” joins values, the source holds several entries; their conditions need not be identical. Equal entries are not always repeated. Inconclusive results are not listed. The source holds several records for some structures; these can differ, active in one and inactive in another. Calls of active or inactive are those of the source. Rule for the calls, unless noted: active = hit-call score of the fitted dose curve at least 0.9, where 1 is the maximum; inconclusive = response in the unintended direction; inactive = score below 0.9.

Chain of Retinoic acid receptor RXR-alpha (Homo sapiens) (P19793 whole entry, looked up): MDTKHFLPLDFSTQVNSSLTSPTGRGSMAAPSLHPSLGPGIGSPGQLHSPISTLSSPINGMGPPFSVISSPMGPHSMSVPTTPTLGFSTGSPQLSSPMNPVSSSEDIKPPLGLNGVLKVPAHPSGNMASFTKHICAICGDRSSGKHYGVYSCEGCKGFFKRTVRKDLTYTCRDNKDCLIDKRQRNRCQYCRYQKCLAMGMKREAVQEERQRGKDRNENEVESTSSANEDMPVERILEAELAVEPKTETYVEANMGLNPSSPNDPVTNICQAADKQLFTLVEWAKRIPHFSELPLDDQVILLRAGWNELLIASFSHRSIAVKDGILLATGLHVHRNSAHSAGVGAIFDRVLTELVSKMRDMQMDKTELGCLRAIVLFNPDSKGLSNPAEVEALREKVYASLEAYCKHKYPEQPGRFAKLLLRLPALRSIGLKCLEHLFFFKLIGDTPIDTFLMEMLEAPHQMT
Chain of Fatty acid synthase (Homo sapiens) (P49327 whole entry, looked up): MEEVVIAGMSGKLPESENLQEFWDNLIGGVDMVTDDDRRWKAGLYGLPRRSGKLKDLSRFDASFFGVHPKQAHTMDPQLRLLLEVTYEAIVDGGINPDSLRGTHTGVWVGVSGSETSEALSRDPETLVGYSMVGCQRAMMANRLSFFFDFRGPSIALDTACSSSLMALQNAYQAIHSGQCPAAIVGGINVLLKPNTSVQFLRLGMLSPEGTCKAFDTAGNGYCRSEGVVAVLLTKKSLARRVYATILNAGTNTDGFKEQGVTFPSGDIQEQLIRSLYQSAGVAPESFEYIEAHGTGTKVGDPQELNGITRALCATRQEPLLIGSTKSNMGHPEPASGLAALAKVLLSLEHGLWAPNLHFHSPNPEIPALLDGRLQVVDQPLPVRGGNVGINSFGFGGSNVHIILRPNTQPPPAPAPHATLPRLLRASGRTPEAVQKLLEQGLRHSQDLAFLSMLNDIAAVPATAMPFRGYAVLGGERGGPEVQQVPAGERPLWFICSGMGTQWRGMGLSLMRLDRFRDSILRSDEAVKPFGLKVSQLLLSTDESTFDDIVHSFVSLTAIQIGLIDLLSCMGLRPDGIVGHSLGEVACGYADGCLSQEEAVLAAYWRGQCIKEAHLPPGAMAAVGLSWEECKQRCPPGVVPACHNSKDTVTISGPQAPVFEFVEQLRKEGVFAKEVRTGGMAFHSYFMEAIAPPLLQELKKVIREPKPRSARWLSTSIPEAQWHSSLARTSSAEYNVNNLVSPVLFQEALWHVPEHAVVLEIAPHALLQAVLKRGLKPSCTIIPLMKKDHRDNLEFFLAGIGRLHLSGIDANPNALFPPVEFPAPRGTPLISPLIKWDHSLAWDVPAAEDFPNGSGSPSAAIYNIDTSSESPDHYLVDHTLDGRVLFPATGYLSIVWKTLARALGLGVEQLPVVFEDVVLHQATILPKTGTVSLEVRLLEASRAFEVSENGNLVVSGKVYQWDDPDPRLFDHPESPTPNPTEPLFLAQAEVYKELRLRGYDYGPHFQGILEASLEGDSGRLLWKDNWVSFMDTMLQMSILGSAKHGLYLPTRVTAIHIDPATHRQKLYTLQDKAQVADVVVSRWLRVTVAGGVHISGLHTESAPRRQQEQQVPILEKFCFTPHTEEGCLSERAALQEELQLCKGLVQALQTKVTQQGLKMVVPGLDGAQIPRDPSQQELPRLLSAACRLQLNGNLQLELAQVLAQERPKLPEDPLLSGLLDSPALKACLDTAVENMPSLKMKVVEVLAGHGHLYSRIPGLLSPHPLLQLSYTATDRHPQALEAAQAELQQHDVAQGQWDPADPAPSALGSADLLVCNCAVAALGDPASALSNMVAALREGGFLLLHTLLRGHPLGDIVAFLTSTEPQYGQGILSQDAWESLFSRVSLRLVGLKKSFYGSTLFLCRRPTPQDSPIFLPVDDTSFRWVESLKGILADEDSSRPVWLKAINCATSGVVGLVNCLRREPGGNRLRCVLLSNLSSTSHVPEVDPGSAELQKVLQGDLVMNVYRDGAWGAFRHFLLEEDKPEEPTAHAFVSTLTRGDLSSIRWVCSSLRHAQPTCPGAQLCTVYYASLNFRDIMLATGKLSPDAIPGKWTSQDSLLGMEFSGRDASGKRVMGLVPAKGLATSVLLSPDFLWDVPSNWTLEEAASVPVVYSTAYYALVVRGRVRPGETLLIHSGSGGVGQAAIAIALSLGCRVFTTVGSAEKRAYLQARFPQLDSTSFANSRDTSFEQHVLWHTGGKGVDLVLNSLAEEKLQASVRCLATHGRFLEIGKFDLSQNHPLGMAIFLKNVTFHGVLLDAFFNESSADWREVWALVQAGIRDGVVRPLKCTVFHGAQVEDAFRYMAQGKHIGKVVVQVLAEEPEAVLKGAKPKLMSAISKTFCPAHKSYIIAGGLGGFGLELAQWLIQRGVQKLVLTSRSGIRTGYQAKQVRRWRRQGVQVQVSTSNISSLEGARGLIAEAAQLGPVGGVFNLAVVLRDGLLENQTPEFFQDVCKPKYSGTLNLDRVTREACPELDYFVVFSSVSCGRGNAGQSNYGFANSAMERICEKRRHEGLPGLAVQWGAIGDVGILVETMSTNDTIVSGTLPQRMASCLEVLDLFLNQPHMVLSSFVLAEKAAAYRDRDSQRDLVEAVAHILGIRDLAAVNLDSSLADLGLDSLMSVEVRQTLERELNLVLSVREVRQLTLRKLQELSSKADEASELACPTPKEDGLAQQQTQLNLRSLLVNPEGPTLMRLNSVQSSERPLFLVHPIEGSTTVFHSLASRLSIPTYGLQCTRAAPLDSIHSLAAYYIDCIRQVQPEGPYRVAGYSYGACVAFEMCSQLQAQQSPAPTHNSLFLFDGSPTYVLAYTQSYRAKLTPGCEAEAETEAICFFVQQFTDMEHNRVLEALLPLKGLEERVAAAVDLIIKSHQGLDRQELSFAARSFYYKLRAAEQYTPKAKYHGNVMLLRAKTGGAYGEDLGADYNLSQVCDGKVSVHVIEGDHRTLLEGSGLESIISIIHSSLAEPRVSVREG

As for `O=C(c1ccc(OCCN2CCCCC2)cc1)c1c(-c2ccc(O)cc2)sc2cc(O)ccc12`, the AC50 in assay [1] is 11.9 µM (active); in [2] it was 11.9 µM (active) and 11.8 µM (active); in assay [6], 0.35 µM (active). Also, the call in [1], in assay [2], in [3], in assay [4], in assay [5] and in assay [7] was inactive. Besides, the result in assay [8], in assay [9], in [10], in assay [11], in assay [12] and in assay [13] was inactive. The compound was classed as inactive in assay [14].

`CC(O)CNCC(C)O` (configuration not stated): the compound was called inactive in assay [15], in [3] and in [4].

For `c1coc(CNc2ncnc3nc[nH]c23)c1`, the compound was classed as inactive in assay [15], in assay [3], in assay [4], in [5], in assay [6] and in assay [7]. In addition, the compound was called inactive in assay [9] and in [10].

As to `COC(=O)c1cccc(C(=O)OC)c1`, the compound was called inactive in assay [15], in assay [2], in assay [3] and in assay [4].

For the compound `CCCO[Si](OCCC)(OCCC)OCCC`, the compound was called inactive in [15], in assay [3] and in [4].

For the compound `CCCCOCCOCCO`, the compound was called inactive in assay [15], in assay [2], in assay [3], in assay [4], in assay [11] and in [12]. In addition, the outcome in assay [13] and in assay [14] was inactive.

As to `CC(=O)N(C)C`, the result in [15], in [3] and in assay [4] was inactive.

As for `Cc1cccc(C)c1`, the outcome in [15], in assay [2], in [3] and in assay [4] was inactive.

Take `OCC=Cc1ccccc1`: the call in assay [15], in assay [2], in [3], in assay [4], in assay [6] and in assay [7] was inactive. The compound was called inactive in assay [16], in assay [17] and in assay [10].

Take `FC(F)(F)c1ccc(Cl)c(Cl)c1`: the result in [15], in assay [2], in [3] and in [4] was inactive.

As to `CC(C)N(c1ccccc1)C(C)C`, the outcome in [15], in assay [2], in [3] and in assay [4] was inactive.

In the case of `CCCC[N+](C)(CCCC)CCCC`, the result in assay [2], in assay [3] and in assay [4] was inactive.

For the compound `CCCCCCCCCCOC(=O)c1ccccc1C(=O)OCCCCCCCC`, the call in assay [15], in assay [2], in assay [3] and in [4] was inactive.

In the case of `O=c1cc(-c2ccc(O)cc2)oc2cc(O)cc(O)c12`, the outcome in assay [3], in [4] and in assay [8] was inactive. The half-maximal activity concentration (AC50) in assay [5] was 8.73 µM (active); in [9], 7.72 µM (active).

Take `CN(C)C(=O)Nc1ccccc1`: the outcome in assay [15], in assay [2], in assay [3] and in assay [4] was inactive.

Broadly, the AC50 is the concentration giving half of the maximal activity seen.

These data come from PubChem BioAssay (EPA / NIEHS).
